Measured values: PubChem BioAssay AID1159580 (chemical genetic matrix, 2015)
About 2,000 (36%) of roughly 5,500 compounds were called active. Not shown: some 18% with an inconclusive outcome. No stated cut-off is given here; in the data, active means normalized growth mostly below about 0.91 (no sharp cut-off); inconclusive means no clear call, values can overlap the other calls; inactive means mostly above about 0.92. The list shows a part of the results.

Assay: chemical genetic growth profiling, strain panel (AID 1159580);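 further: tested at 20 µM; growth read once vehicle control cultures reached saturation at 30 °C; 1 = growth at the plate median or of vehicle wells; lower values mean less growth of the strain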
Conditions: growth OD

Measured: normalized growth

CN(C)CC[C@H](c1ccc(Cl)cc1)c1ccccn1
inactive: S. cerevisiae deletion strains, locus YJR075W, strain HOC1, hits give low values 0.994 | S. cerevisiae deletion strains, locus YKL009W, strain mrt4, hits give low values 1.01 | S. cerevisiae deletion strains, locus YKL068W, hits give low values 0.997 | S. cerevisiae deletion strains, locus YKL085W, strain MDH1 (second series), hits give low values 0.995 | S. cerevisiae deletion strains, locus YKL085W, strain MDH1, hits give low values 0.995 | S. cerevisiae deletion strains, locus YKL160W, strain elf1, hits give low values 0.994 | S. cerevisiae deletion strains, locus YKL190W, strain CNB1, hits give low values 1 | S. cerevisiae deletion strains, locus YKR001C, strain vps1, hits give low values 0.989 | S. cerevisiae deletion strains, locus YKR026C, strain gcn3, hits give low values 1 | S. cerevisiae deletion strains, locus YKR091W, strain srl3, hits give low values 1.01 | S. cerevisiae deletion strains, locus YLL001W, strain dnm1, hits give low values 0.991 | S. cerevisiae deletion strains, locus YLL026W, hits give low values 0.997 | S. cerevisiae deletion strains, locus YLL041C, strain sdh2, hits give low values 0.992 | S. cerevisiae deletion strains, locus YLR027C, strain aat2, hits give low values 1 | S. cerevisiae deletion strains, locus YLR039C, strain RIC1, hits give low values 1.04 | S. cerevisiae deletion strains, locus YLR058C, strain SHM2, hits give low values 1 | S. cerevisiae deletion strains, locus YLR102C, strain apc9, hits give low values 0.989 | S. cerevisiae deletion strains, locus YLR113W, strain HOG1, hits give low values 1.02 | S. cerevisiae deletion strains, locus YLR221C, strain rsa3, hits give low values 1.01 | S. cerevisiae deletion strains, locus YLR258W, strain gsy2, hits give low values 0.993 | S. cerevisiae deletion strains, locus YLR262C, strain YPT6 (second series), hits give low values 1.01 | S. cerevisiae deletion strains, locus YLR262C, strain YPT6, hits give low values 1 | S. cerevisiae deletion strains, locus YLR268W, strain sec22, hits give low values 0.965 | S. cerevisiae deletion strains, locus YLR320W, strain mms22, hits give low values 0.997 | S. cerevisiae deletion strains, locus YLR330W, strain CHS5, hits give low values 1.01 | S. cerevisiae deletion strains, locus YLR342W, strain FKS1 (second series), hits give low values 1.02 | S. cerevisiae deletion strains, locus YLR342W, strain FKS1, hits give low values 1 | S. cerevisiae deletion strains, locus YLR357W, strain rsc2, hits give low values 0.959 | S. cerevisiae deletion strains, locus YLR370C, strain arc18, hits give low values 1 | S. cerevisiae deletion strains, locus YLR371W, strain rom2, hits give low values 0.991 | S. cerevisiae deletion strains, locus YLR384C, strain iki3, hits give low values 0.996 | S. cerevisiae deletion strains, locus YLR418C, strain cdc73, hits give low values 0.994 | S. cerevisiae deletion strains, locus YML016C, strain PPZ1, hits give low values 1 | S. cerevisiae deletion strains, locus YML032C, strain rad52, hits give low values 0.966 | S. cerevisiae deletion strains, locus YML120C, strain ndi1, hits give low values 1.01 | S. cerevisiae deletion strains, locus YML124C, strain tub3, hits give low values 0.994 | S. cerevisiae deletion strains, locus YMR058W, strain fet3, hits give low values 1 | S. cerevisiae deletion strains, locus YMR078C, strain ctf18, hits give low values 0.993 | S. cerevisiae deletion strains, locus YMR125W, strain sto1, hits give low values 0.997 | S. cerevisiae deletion strains, locus YMR129W, hits give low values 1 | S. cerevisiae deletion strains, locus YMR205C, strain PFK2, hits give low values 1.02 | S. cerevisiae deletion strains, locus YMR223W, strain ubp8, hits give low values 1.01 | S. cerevisiae deletion strains, locus YMR231W, strain pep5, hits give low values 0.993 | S. cerevisiae deletion strains, locus YMR263W, strain SAP30, hits give low values 1.02 | S. cerevisiae deletion strains, locus YMR307W, strain GAS1, hits give low values 0.99 | S. cerevisiae deletion strains, locus YNL067W, strain RPL9B, hits give low values 0.999 | S. cerevisiae deletion strains, locus YNL071W, strain lat1, hits give low values 0.998 | S. cerevisiae deletion strains, locus YNL128W, strain TEP1, hits give low values 1.01 | S. cerevisiae deletion strains, locus YNL153C, strain GIM3, hits give low values 0.992 | S. cerevisiae deletion strains, locus YNL183C, strain NPR1, hits give low values 0.956 | S. cerevisiae deletion strains, locus YNL209W, strain ssb2, hits give low values 1 | S. cerevisiae deletion strains, locus YNL233W, strain BNI4, hits give low values 1.01 | S. cerevisiae deletion strains, locus YNL248C, strain rpa49, hits give low values 0.945 | S. cerevisiae deletion strains, locus YNL250W, strain rad50, hits give low values 0.977 | S. cerevisiae deletion strains, locus YNL271C, strain bni1, hits give low values 0.988 | S. cerevisiae deletion strains, locus YNL298W, strain CLA4, hits give low values 0.996 | S. cerevisiae deletion strains, locus YNL307C, strain MCK1, hits give low values 1 | S. cerevisiae deletion strains, locus YNL322C, strain KRE1 (second series), hits give low values 1.02 | S. cerevisiae deletion strains, locus YNL322C, strain KRE1, hits give low values 1 | S. cerevisiae deletion strains, locus YNR049C, strain mso1, hits give low values 0.996 | S. cerevisiae deletion strains, locus YNR052C, strain pop2, hits give low values 0.989 | S. cerevisiae deletion strains, locus YOL006C, strain TOP1, hits give low values 1 | S. cerevisiae deletion strains, locus YOL012C, strain htz1 0.629 | S. cerevisiae deletion strains, locus YOL147C, strain pex11, hits give low values 0.991 | S. cerevisiae deletion strains, locus YOR001W, strain rrp6, hits give low values 0.987 | S. cerevisiae deletion strains, locus YOR061W, strain CKA2, hits give low values 1.01 | S. cerevisiae deletion strains, locus YOR069W, strain VPS5, hits give low values 1 | S. cerevisiae deletion strains, locus YOR070C, strain gyp1, hits give low values 0.997 | S. cerevisiae deletion strains, locus YOR080W, strain dia2, hits give low values 0.997 | S. cerevisiae deletion strains, locus YOR083W, strain WHI5, hits give low values 0.997 | S. cerevisiae deletion strains, locus YOR106W, strain vam3, hits give low values 1.01 | S. cerevisiae deletion strains, locus YOR136W, strain idh2, hits give low values 0.992 | S. cerevisiae deletion strains, locus YOR144C, strain elg1, hits give low values 0.988 | S. cerevisiae deletion strains, locus YOR184W, strain ser1, hits give low values 1.02 | S. cerevisiae deletion strains, locus YOR231W, strain MKK1, hits give low values 0.998 | S. cerevisiae deletion strains, locus YOR265W, strain rbl2, hits give low values 1 | S. cerevisiae deletion strains, locus YOR270C, strain vph1, hits give low values 1.01 | S. cerevisiae deletion strains, locus YOR290C, strain snf2, hits give low values 0.998 | S. cerevisiae deletion strains, locus YOR316C, strain cot1, hits give low values 0.995 | S. cerevisiae deletion strains, locus YPL051W, strain arl3, hits give low values 1.01 | S. cerevisiae deletion strains, locus YPL055C, strain LGE1, hits give low values 1.02 | S. cerevisiae deletion strains, locus YPL078C, strain atp4, hits give low values 0.989 | S. cerevisiae deletion strains, locus YPL106C, strain sse1, hits give low values 1.01 | S. cerevisiae deletion strains, locus YPL240C, strain hsp82, hits give low values 0.997 | S. cerevisiae deletion strains, locus YPL241C, strain CIN2, hits give low values 1 | S. cerevisiae deletion strains, locus YPL256C, strain CLN2, hits give low values 0.985 | S. cerevisiae deletion strains, locus YPR119W, strain clb2, hits give low values 0.989 | S. cerevisiae deletion strains, locus YPR141C, strain kar3, hits give low values 0.98 | S. cerevisiae deletion strains, locus YPR163C, strain tif3, hits give low values 0.992 | S. cerevisiae deletion strains, locus YPR167C, strain met16, hits give low values 0.994 | S. cerevisiae deletion strains, strain wtn01, hits give low values 0.995 | S. cerevisiae strains, strain wild type, hits give low values 1.01
